We go through 64 compounds from PubChem BioAssay AID1220 (Sanford-Burnham Center for Chemical Genomics, 2008).

Structures are written as SMILES. Out of some 190,000 compounds screened, about 1,300 (0.68%) were called active. Rule as the data show it: active = inhibition above about 50%; inactive = the rest. Many of the other results were omitted from the sample, so actives are more common in it than they were.

For this assay, the target named is Mannose-6-phosphate isomerase (Homo sapiens) (UniProt P34949). As to the kind of experiment: human PMI inhibitors, high substrate, primary screen, biochemical, fluorescence intensity, high mannose 6-phosphate (AID 1220). The conditions noted are these: recombinant PMI enzyme, coupled fluorescence intensity; at 20 µM; hits give high values.
Mannose-6-phosphate isomerase (Homo sapiens), sequence (P34949 whole entry, looked up): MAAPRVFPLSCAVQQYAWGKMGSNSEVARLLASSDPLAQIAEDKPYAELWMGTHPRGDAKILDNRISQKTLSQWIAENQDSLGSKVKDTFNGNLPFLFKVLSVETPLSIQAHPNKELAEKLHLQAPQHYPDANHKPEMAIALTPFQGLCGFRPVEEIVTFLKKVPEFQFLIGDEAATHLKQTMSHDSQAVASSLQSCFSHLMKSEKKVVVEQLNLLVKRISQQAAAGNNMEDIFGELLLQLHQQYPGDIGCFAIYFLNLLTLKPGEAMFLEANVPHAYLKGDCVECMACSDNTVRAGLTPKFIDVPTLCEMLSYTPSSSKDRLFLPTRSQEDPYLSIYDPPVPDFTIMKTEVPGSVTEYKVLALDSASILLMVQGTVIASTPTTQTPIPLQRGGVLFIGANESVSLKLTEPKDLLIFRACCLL
The inhibition is the change of the read-out against control, counted positive when it falls. With `O=C(Nc1ccc(N2CCCCCC2)cc1)c1ccccc1Cl`, the inhibition is 27.3% (inactive). Then `CC(=O)c1ccccc1OC(=O)CCN1C(=O)C2C3C=CC(C4CC34)C2C1=O` (centres undefined), with 59.3% (active). Consider `S=C(Nc1ccc(Cl)cc1)Nc1cccc2cnccc12`, for which the inhibition was 12.2% (inactive). Consider `CCOc1ccc(OCCCCNCCN)cc1`, for which the inhibition is -2.4% (inactive). In the case of `Cc1nn(C)c(C)c1CS(=O)(=O)c1ccccc1`, the inhibition was 2.6% (inactive). Under `CN(C)S(=O)(=O)c1cccc(NC(=S)Nc2cc(Cl)cc(Cl)c2)c1` stands -6.4% (inactive). As to `CCC(=O)Nc1cccc(NC(=O)CSc2nnc(-c3ccc(NS(C)(=O)=O)cc3)n2CC)c1`, the inhibition was -2.3% (inactive).

Consider `COc1ccc(OC)c(-n2c(N)c(C(=O)NCC3CCCO3)c3nc4ccccc4nc32)c1` (centres undefined), for which the inhibition was 17.6% (inactive).

On to `CC(=O)c1cccc(NC(=O)CN2C(=S)NC(C)(C)CC2C)c1` (centres undefined), for which the inhibition is -1.5% (inactive). Under `COc1cc(/C=C/C(=O)N2CCCc3ccccc32)cc(OC)c1OC` stands -12.4% (inactive); under `COc1ccc(C(C#N)N2CCC(c3ccccc3)=N2)cc1OC` (centres undefined), -5.6% (inactive); under `COc1ccc(CN2CCc3cc(OC)c(OC)cc3C2)cc1O`, 4.1% (inactive). Consider `Cc1cc(N2CCN(c3ccccc3)CC2)nc(-c2ccccc2O)n1`, for which the inhibition was 2.1% (inactive). Under `N#CC1(C#N)CC(C=O)=C(N)C1(C#N)CC(=O)c1ccc(F)cc1` (centres undefined) stands 52.8% (active); under `Cn1c(=O)c(-c2ccccc2)nc2ccccc21`, 4.9% (inactive). Then `CN1CSC2=C(C#N)C(c3cccc(OCc4ccccc4)c3)CC(=O)N2C1` (centres undefined), with 59.9% (active); and `COc1c(C(=O)NCCSC(C)(C)C)ccc2ccccc12`, with 2.8% (inactive). In the case of `COc1ccccc1/C=N/Nc1cc(N(C)C)nc(N(C)C)n1`, the inhibition is 63.4% (active).

As to `COc1ccc(C(=O)n2nnc3ccccc32)cc1OC`, the inhibition was 6% (inactive). Under `CN=c1scc(-c2cccs2)n1/N=C/c1ccc(O)c(O)c1O` stands 34.6% (inactive); under `COc1ccccc1NC1=C(NC(C)=O)C(=O)c2ccccc2C1=O`, 60.1% (active); under `Oc1ccccc1/C=N/Nc1cc(N2CCCC2)nc(N2CCCC2)n1`, 52% (active). Under `Cc1ccc2cc(C=O)c(Cl)nc2c1` stands 39.8% (inactive).

As for `Cc1ccc(Nc2nc3ccccc3c(=O)[nH]2)cc1C`, the inhibition was -5% (inactive). Regarding `COC(=O)CCSc1cc(NCCOC(C)=O)c([N+](=O)[O-])c2nonc12`, the inhibition is 43.1% (inactive). Turning to `COc1cc(CN2CCCC(C(=O)c3ccc4c5c(cccc35)CC4)C2)cc(OC)c1O` (centres undefined), the inhibition is 74.7% (active). Then `O=S(=O)(Cc1ccccc1)NCC1CCCN(Cc2ccc3nonc3c2)C1` (centres undefined), with 7.4% (inactive); and `O=C(CNc1cccc2ccccc12)N/N=C/c1ccc([N+](=O)[O-])cc1`, with 18.1% (inactive); and `COc1ccc(Nc2nnc(Cc3ccc(Cl)cc3)c(=O)[nH]2)c(OC)c1`, with 19.1% (inactive).

As for `Cc1ccc(-n2nnnc2SCC(=O)NNC(=O)c2ccc([N+](=O)[O-])cc2)cc1`, the inhibition is 8.5% (inactive).

As for `CN(C)c1ccc(N=Cc2ccco2)cc1`, the inhibition was 63.2% (active). Then `O=C(Cc1ccccc1)N/N=C/c1cccs1`, with 4.5% (inactive).

With `CC(=O)c1coc2c1cc(O)c1ccccc12`, the inhibition was 4.7% (inactive).

As to `Cc1ccc(Cl)cc1NC1=C/C(=N\S(=O)(=O)c2cccs2)c2ccccc2C1=O`, the inhibition was 16.4% (inactive). For the compound `CC(=O)N1C(=O)c2cccc3cccc(c23)C(=O)N1C(C)=O`, the inhibition was 7.9% (inactive). Turning to `Cc1ccc(NC(=S)Nc2ccc3nc(-c4ccccn4)c(-c4ccccn4)nc3c2)cc1C`, the inhibition is 63.1% (active). Then `CCOC(=O)c1c(-c2ccco2)csc1NC(=O)CSc1nnc(N)s1`, with 9.8% (inactive); and `Cc1ccc(C(=O)NNC(=O)c2cccc(S(=O)(=O)N3CCN(c4ccccc4)CC3)c2)cc1`, with 5.6% (inactive).

As for `Cc1onc(-c2ccccc2)c1C(=O)N1CCN(C(=O)c2ccco2)CC1`, the inhibition is 2% (inactive).

For the compound `O=C(Oc1cccc2cccnc12)c1ccc(N2C(=O)C3C4CCC(C4)C3C2=O)cc1` (centres undefined), the inhibition was 50.5% (active). Under `CCOCCCNC(=S)Nc1ccc2nc(N3CCCC3)cc(C)c2c1` stands 50.2% (active); under `C=CCn1c(COc2ccccc2F)nnc1SCCN1C(=O)c2ccccc2C1=O`, 10.7% (inactive). Under `Cc1cccc(NC(=O)CC2SC(=NC3CCCCC3)NC2=O)c1` (centres undefined) stands 7.6% (inactive). As to `O=Cc1ccc(-n2cc(C=O)c3ccccc32)cc1`, the inhibition was -5.3% (inactive). Then `CN(C)c1ccc(NC(=O)Nc2cccc3ccccc23)cc1`, with 25.8% (inactive). For `COc1cc(CN2CCN(Cc3ccc(SC)cc3)CC2)cc(OC)c1O`, the inhibition was 62.1% (active). Under `CCOC(=O)N1CCN(Cc2ccccn2)CC1` stands -7.5% (inactive); under `CC1CN(C)C(C)C/C1=N/Oc1ccccc1[N+](=O)[O-]` (centres undefined), 42.3% (inactive); under `ONc1cccnc1-n1nc(C(F)(F)F)cc1C(F)(F)F`, 67.9% (active). For the compound `CC1=C(C)C(=O)C(N2CCOCC2)=CC1=O`, the inhibition is -17.5% (inactive). Regarding `O=C(NC1C=CS(=O)(=O)C1)c1ccccc1` (centres undefined), the inhibition is 5.8% (inactive).

`Cc1nc2ccc(NC(=O)c3cc(S(=O)(=O)N4CCOCC4)ccc3C)cc2s1`: the inhibition is 5.6% (inactive).

Consider `CC(Nc1ccccc1)C(=O)Nc1ccc(F)cc1` (centres undefined), for which the inhibition was -11.4% (inactive).

`Brc1ccc(/C=N/Nc2ccccn2)cc1`: the inhibition was -7.7% (inactive). Regarding `O=C(Cn1nc(CNc2ccc(Cl)cc2)[n+]2c1CCCCC2)c1ccc(Br)cc1`, the inhibition is 9.2% (inactive).

Take `CSc1cccc(NC(=S)N(CCCN2CCCC(C)C2)Cc2cccs2)c1` (centres undefined): the inhibition is 4.6% (inactive). Turning to `CCOc1ccc(Br)cc1/C=N/O`, the inhibition was 16.4% (inactive).

Take `CCC(/C=C1\Sc2ccc(OC)cc2N1CCO)=C\c1sc2ccc(OC)cc2[n+]1CCO`: the inhibition was 13% (inactive).

On to `Cn1cc(C2CC(c3ccccc3)=NN2C(=O)c2ccccc2)c2ccccc21` (centres undefined), for which the inhibition is 20.9% (inactive). `CCOC(=O)c1sc2nc(CC(=O)OC)nc(N(C)CCc3ccccn3)c2c1C`: the inhibition was -1.1% (inactive).

`CCOC(=O)C1=C(C)OC(N)=C(C#N)C1c1ccc(C)o1` (centres undefined): the inhibition is -3.7% (inactive). As for `CCOP(=O)(OCC)C(Nc1ccccn1)c1ccccc1` (centres undefined), the inhibition was -3.9% (inactive). Then `NC(=O)NC(=O)CC1S/C(=N/N=C2/NC(=O)CS2)NC1=O` (centres undefined), with 24.9% (inactive); and `Oc1ccccc1CNc1cccc2cccnc12`, with 45.3% (inactive).
